Laboratory results from PubChem BioAssay AID837 (The Scripps Research Institute Molecular Screening Center, 2007).
Activity calls are given as the source filed them.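 The calls were made as follows: active = relative FRET score above 0.01, or acceptor fluorescence over 30% below the sample-well median; inactive = the rest.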

Each compound was assayed against Protein Rev (Human immunodeficiency virus type 1 group M subtype B (isolate WMJ22)) (UniProt P05866) (assay: HIV-1 Rev-RRE binding inhibitors, retest, confirmation, biochemical, FRET, acceptor and relative FRET calls (AID 837;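 also: relative FRET combines rise in Cy5 acceptor with fall in fluorescein donor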)). Conditions: Fl-Rev peptide / Cy5-RRE RNA FRET, 1536-well; at 8 µM.
Chain of Protein Rev (Human immunodeficiency virus type 1 group M subtype B (isolate WMJ22)) (P05866 whole entry, looked up): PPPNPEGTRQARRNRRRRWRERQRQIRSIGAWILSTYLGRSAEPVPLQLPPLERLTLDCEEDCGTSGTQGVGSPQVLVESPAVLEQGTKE
CCc1nnc(NC(=O)c2ccc3c(c2)C(=O)N(C(C)(C)C)C3=O)s1 was tested, and the outcome was “inactive”. With c1ccc(COc2ccc(OCCCCN3CCCCC3)cc2)cc1 the outcome was “inactive”. With CCCCN1CCc2c1nc1ccc(Br)cc1c2N the outcome was “inactive”. With CCCCOC(=O)Cn1c(=N)n(CCC)c2ccccc21 the outcome was “inactive”. COc1cccc(OC)c1-c1nn2c(-c3cc(-c4ccccc4)n[nH]3)nnc2s1 was tested, and the outcome was “active”. In the case of Cc1ccc(Nc2nc(N)nc(CSc3nnnn3-c3ccccc3)n2)cc1, the outcome is reported as “inactive”. With CC(C)CN=c1cc(-c2ccccc2)oc2ccc(Cl)cc12 the outcome was “active”. COc1cccc(-c2cc(C(F)(F)F)nc(N3CCC(C)CC3)n2)c1 was tested, and the outcome was “inactive”. OC(COCCC12CC3CC(CC(C3)C1)C2)CN1CCCCC1 (stereo not given) was tested, and the outcome was “inactive”. In the case of CCOc1ccc(C(O)Cn2c(=N)n(CCN3CCCCC3)c3ccccc32)cc1 (stereo not given), the outcome is reported as “inactive”. For OC(CN1C2=NCCCN2c2ccccc21)c1ccc(Br)cc1 (stereo not given), the outcome was “inactive”. For COc1ccc(NC(=O)Nc2ccc(N(C)C)cc2)cc1, the outcome was “inactive”. C=CCNCCCCOc1c(Cl)cc(C)cc1Br was tested, and the outcome was “inactive”. CCN(CC)CCOc1cc2c(nn1)Oc1ccccc1N2C was tested, and the outcome was “inactive”. In the case of N=c1n(CCO)c2ccccc2n1Cc1ccccc1Cl, the outcome is reported as “inactive”. In the case of CC(C)OC(=O)c1c2nc3ccccc3nc2n2c1[nH]c(=O)c1ccccc12, the outcome is reported as “inactive”. In the case of CN(C)CC(O)COc1ccc(C(C)(C)c2ccc(OCC(O)CN(C)C)cc2)cc1 (stereo not given), the outcome is reported as “inactive”. With Cc1ccc(C(=O)NNC(=O)CSc2nnc3c(n2)[nH]c2ccc(F)cc23)cc1 the outcome was “active; quenches the donor”. In the case of CCN(CC)CCCOc1ccc(C)cc1Br, the outcome is reported as “inactive”. In the case of CCCN1C2=NCCN2c2cc(C)c(C)cc21, the outcome is reported as “inactive”. O=C(N/N=C/c1cccc(F)c1)c1cc(-c2ccco2)nc2ccccc12 was tested, and the outcome was “active; quenches the donor”. In the case of COc1ccc2nc(NC(=O)c3ccc(Br)s3)sc2c1, the outcome is reported as “inactive”. In the case of O=[N+]([O-])c1ccc2nc(-c3ccc(Cl)cc3)n(OCc3ccccc3)c2c1, the outcome is reported as “inactive”. With Cc1c(Cl)cccc1Nc1nc(N)nc(CN2CCCCCC2)n1 the outcome was “inactive”. For CCCCOc1ccc(NC2=NC3(CCCCC3)N=C(N)N2)cc1, the outcome was “inactive”. With CCOC(=O)c1cn2nc(-c3ccc(OCC)cc3)cc2nc1C1CCN(C(=O)OC(C)(C)C)CC1 the outcome was “inactive”. In the case of Cc1ccsc1C1NC(=O)c2c(sc3c2CCN(C)C3)N1 (stereo not given), the outcome is reported as “inactive”. In the case of OC(COc1ccc(C2C=CCC2)cc1)CN1CCCCC1 (stereo not given), the outcome is reported as “inactive”. In the case of O=c1[nH]c2cc(Br)cnc2nc1/C=C(\O)c1ccc(F)cc1, the outcome is reported as “inactive”. Cc1nc(NC(=O)c2ccc(Br)o2)sc1C was tested, and the outcome was “inactive”. With CC(=O)c1ccc(NC(=O)c2ccc3nc(-c4ccco4)c(-c4ccco4)nc3c2)cc1 the outcome was “inactive”. For COc1ccc(CN(C)C2CCCCC2)c(C)c1C, the outcome was “inactive”. Nc1nc(Nc2ccccc2)nc2ccccc12 was tested, and the outcome was “inactive”. In the case of CCc1ccc2nc3nc(C)cc(C)c3c(N)c2c1, the outcome is reported as “active”. With CC12Cc3ccc4ccccc4c3C=C1C[N+](C)(C)C2 (stereo not given) the outcome was “inactive”. COc1ccccc1Nc1nc(N)nc(CN(C)C2CCCCC2)n1 was tested, and the outcome was “inactive”. COc1ccc(Nc2nc(N)nc(CN(C)C3CCCCC3)n2)cc1 was tested, and the outcome was “active”. In the case of Nc1nc(CN2CCCCCC2)nc(Nc2ccc(F)cc2)n1, the outcome is reported as “inactive”. CCC1=NNc2cccc3c(OC)ccc1c23 was tested, and the outcome was “inactive”. With CCN(N=Nc1cccc([N+](=O)[O-])c1)c1cccc([N+](=O)[O-])c1 the outcome was “inactive”.
